Drawing on PubChem BioAssay (NCI), this text covers growth inhibition for 10 compounds.

Assay [1] is described as follows: NCI Yeast Anticancer Drug Screen. Data for the rad50 strain (AID 155).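 Further: 0% = growth of vehicle-only cultures of the same strain.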 The following applies: S. cerevisiae rad50 strain growth inhibition, stronger effect = higher value. In outline: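 Yeast carrying a defined DNA repair defect were exposed to test compounds, and growth was compared with vehicle-treated controls to give percent inhibition.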
Assay [2] in a line: NCI Yeast Anticancer Drug Screen. Data for the mec2-1 strain (AID 157). The following applies: S. cerevisiae mec2-1 strain, stronger effect = higher value. In outline: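 Using mec2-1 yeast: add compound, measure growth, express inhibition versus vehicle-treated cultures.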
Assay [3] in a line: NCI Yeast Anticancer Drug Screen. Data for the sgs1 mgt1 strain (AID 161).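 Further: 0% = growth of cultures given vehicle only.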 The following applies: S. cerevisiae sgs1 mgt1 strain, stronger effect = higher value. In outline: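 Compounds are added to genetically altered yeast, and growth is compared with cultures given vehicle alone to give percent inhibition.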
Assay [4] is described as follows: NCI Yeast Anticancer Drug Screen. Data for the cln2 rad14 strain (AID 165).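 Further: 0% = growth equal to vehicle treated cultures.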 The following applies: S. cerevisiae cln2 rad14 strain, stronger effect = higher value. The method, boiled down: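 Yeast strain cln2 rad14, bearing defects in cell cycle control and DNA repair, serves as the test system; values reflect growth inhibition compared with vehicle.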
A short description of assay [5]: NCI Yeast Anticancer Drug Screen. Data for the bub3 strain (AID 167). The following applies: S. cerevisiae bub3 mutant strain, stronger effect = higher value. In outline:
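Compounds were applied to a genetically altered yeast strain carrying a cell-cycle control defect. Growth inhibition was scored against vehicle-treated controls.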

Assay [6] in a line: NCI Yeast Anticancer Drug Screen. Data for the mlh1 rad18 strain (AID 175). The following applies: S. cerevisiae mlh1 rad18 strain growth inhibition, stronger effect = higher value. In outline:
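Steps: expose repair-defective yeast to compound; measure growth; express inhibition against vehicle-treated controls.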

The mark [7] stands for this setting: at 5.0 µM (retest, dose inferred, filed as 0.5).
The mark [8] stands for this setting: at 50.0 µM (retest, dose inferred, filed as 5.0).

This is part of a sample that, as a whole, favours compounds with a hit. Of some 79,000 tested, about 15% had one in any assay. A number with no mark means an inactive call. The source made the active and inactive calls. No stated cut-off is given here; in the data, active means growth inhibition above about 70%; inactive means the rest.

As to `C=C(CC)C[C@@H]1C[C@]2(C(=O)OC)c3[nH]c4ccccc4c3CCN2C1=O`, the growth inhibition in assay [1] (setting [7]) is -1%; in assay [1] (setting [8]) it was 94% (active); in assay [1] (at 50.0 µM), 52.5%; in assay [2] (setting [7]), 0%; in assay [2] (setting [8]) it was 85% (active); in assay [2] (at 50.0 µM) it was 26.9%. The growth inhibition in assay [3] (setting [7]) was 8%; in assay [3] (setting [8]) it was 98% (active); in assay [3] (at 50.0 µM) it was 58.4%; in assay [4] (setting [7]), 15%; in assay [4] (setting [8]), 77% (active); in assay [4] (at 50.0 µM) it was 62.5%. The growth inhibition was 2% in assay [5] (setting [7]); 18% in assay [5] (setting [8]); 48.5% in assay [5] (at 50.0 µM); 0% in assay [6] (setting [7]); 96% (active) in assay [6] (setting [8]); 82.5% (active) in assay [6] (at 50.0 µM).

In the case of `Cc1c2cnccc2c(C)c2c1sc1ccccc12`, the growth inhibition is 92% (active) in assay [1] (setting [7]); 88% (active) in assay [1] (setting [8]); 96.5% (active) in assay [1] (at 50.0 µM); 80% (active) in assay [2] (setting [7]); 96% (active) in assay [2] (setting [8]); 73.5% (active) in assay [2] (at 50.0 µM). Further, the growth inhibition in assay [3] (setting [7]) was 87% (active); in assay [3] (setting [8]), 96% (active); in assay [3] (at 50.0 µM) it was 90.2% (active); in assay [4] (setting [7]) it was 65%; in assay [4] (setting [8]) it was 91% (active); in assay [4] (at 50.0 µM), 75.5% (active). Further, the growth inhibition in assay [5] (setting [7]) was 56%; in assay [5] (setting [8]) it was 93% (active); in assay [5] (at 50.0 µM) it was 81.3% (active); in assay [6] (setting [7]), 96% (active); in assay [6] (setting [8]) it was 92% (active); in assay [6] (at 50.0 µM), 97.7% (active).

For the compound `COc1cccc(C2c3cc4c(cc3OC(N3CCCC3)C2c2ccccc2)OCO4)c1O` (stereo not given), the growth inhibition was 24% in assay [1] (setting [7]); 98% (active) in assay [1] (setting [8]); 8.35% in assay [1] (at 50.0 µM); 19% in assay [2] (setting [7]); 99% (active) in assay [2] (setting [8]); 13% in assay [2] (at 50.0 µM). Moreover, the growth inhibition in assay [3] (setting [7]) is -2%; in assay [3] (setting [8]), 95% (active); in assay [3] (at 50.0 µM) it was 29.4%; in assay [4] (setting [7]) it was -7%; in assay [4] (setting [8]), 96% (active); in assay [4] (at 50.0 µM) it was 13.2%. Also, the growth inhibition in assay [5] (setting [7]) was 6%; in assay [5] (setting [8]) it was 95% (active); in assay [5] (at 50.0 µM), 26.4%; in assay [6] (setting [7]), 18%; in assay [6] (setting [8]), 98% (active); in assay [6] (at 50.0 µM), 32.2%.

Regarding `CCN(CC)CCN(C)c1ccc(CO)c2c1C(=O)c1ccccc1S2=O` (stereo not given), the growth inhibition in assay [1] (setting [7]) is 5%; in assay [1] (setting [8]) it was 74% (active); in assay [1] (at 50.0 µM), 95.8% (active); in assay [2] (setting [7]), -3%; in assay [2] (setting [8]), 28%; in assay [2] (at 50.0 µM), 60.9%. Besides, the growth inhibition is -5% in assay [3] (setting [7]); 78% (active) in assay [3] (setting [8]); 96.3% (active) in assay [3] (at 50.0 µM); 2% in assay [4] (setting [7]); 23% in assay [4] (setting [8]); 33.5% in assay [4] (at 50.0 µM). Further, the growth inhibition in assay [5] (setting [7]) is 2%; in assay [5] (setting [8]), 9%; in assay [5] (at 50.0 µM), 82.4% (active); in assay [6] (setting [7]), -1%; in assay [6] (setting [8]) it was 73% (active); in assay [6] (at 50.0 µM), 97.9% (active).

Regarding `CN(C)CCCNc1cc(O)c2c(c1O)C(=O)c1ccccc1C2=O`, the growth inhibition was 22% in assay [1] (setting [7]); 98% (active) in assay [1] (setting [8]); 99.2% (active) in assay [1] (at 50.0 µM); 18% in assay [2] (setting [7]); 94% (active) in assay [2] (setting [8]); 97.6% (active) in assay [2] (at 50.0 µM). Also, the growth inhibition was 26% in assay [3] (setting [7]); 96% (active) in assay [3] (setting [8]); 98.3% (active) in assay [3] (at 50.0 µM); -16% in assay [4] (setting [7]); 94% (active) in assay [4] (setting [8]); 94.8% (active) in assay [4] (at 50.0 µM). The growth inhibition in assay [5] (setting [7]) is 13%; in assay [5] (setting [8]), 97% (active); in assay [5] (at 50.0 µM), 98.3% (active); in assay [6] (setting [7]), 16%; in assay [6] (setting [8]), 98% (active); in assay [6] (at 50.0 µM), 99% (active).

Take `CN(c1ccccc1)N(C)c1ccccc1`: the growth inhibition in assay [1] (setting [7]) was -1%; in assay [1] (setting [8]) it was 22%; in assay [1] (at 50.0 µM) it was 40.6%; in assay [2] (setting [7]) it was -3%; in assay [2] (setting [8]), -1%; in assay [2] (at 50.0 µM) it was -3.45%. In addition, the growth inhibition was -5% in assay [3] (setting [7]); -16% in assay [3] (setting [8]); -17.4% in assay [3] (at 50.0 µM); 8% in assay [4] (setting [7]); 15% in assay [4] (setting [8]); -33.2% in assay [4] (at 50.0 µM). In addition, the growth inhibition was 5% in assay [5] (setting [7]); 5% in assay [5] (setting [8]); -7.8% in assay [5] (at 50.0 µM); 3% in assay [6] (setting [7]); 26% in assay [6] (setting [8]); 4% in assay [6] (at 50.0 µM).

Turning to `CCOC(=O)C1=C(c2ccccc2)c2ccccc2OC1C(=O)O` (stereo not given), the growth inhibition in assay [1] (setting [7]) was 8%; in assay [1] (setting [8]), 38%; in assay [1] (at 50.0 µM), 26.5%; in assay [2] (setting [7]), 22%; in assay [2] (setting [8]), 60%; in assay [2] (at 50.0 µM) it was 14.8%. Moreover, the growth inhibition in assay [3] (setting [7]) is 16%; in assay [3] (setting [8]), 64%; in assay [3] (at 50.0 µM), 19.5%; in assay [4] (setting [7]), 2%; in assay [4] (setting [8]) it was 38%; in assay [4] (at 50.0 µM), 59.9%. The growth inhibition in assay [5] (setting [7]) was 16%; in assay [5] (setting [8]), 29%; in assay [5] (at 50.0 µM) it was 32.5%; in assay [6] (setting [7]) it was 34%; in assay [6] (setting [8]), 78% (active); in assay [6] (at 50.0 µM) it was 55.8%.

With `COC(=O)C1=C(C)NC(c2ccc(OC)cc2OC)C(C(=O)OC)=C1C` (stereo not given), the growth inhibition in assay [1] (setting [7]) is 4%; in assay [1] (setting [8]) it was 21%; in assay [1] (at 50.0 µM), 68.7%; in assay [2] (setting [7]), 3%; in assay [2] (setting [8]), 11%; in assay [2] (at 50.0 µM), 25.6%. Moreover, the growth inhibition in assay [3] (setting [7]) is 1%; in assay [3] (setting [8]) it was 14%; in assay [3] (at 50.0 µM), 76.8% (active); in assay [4] (setting [7]), -3%; in assay [4] (setting [8]) it was 4%; in assay [4] (at 50.0 µM), 25.6%. For the same compound, the growth inhibition in assay [5] (setting [7]) was 1%; in assay [5] (setting [8]) it was 16%; in assay [5] (at 50.0 µM), 49.7%; in assay [6] (setting [7]), -1%; in assay [6] (setting [8]), 24%; in assay [6] (at 50.0 µM) it was 58%.

Take `[Cu+2].c1ccc2n[nH]nc2c1`: the growth inhibition was 99% (active) in assay [1] (setting [7]); 99% (active) in assay [1] (setting [8]); 98.8% (active) in assay [1] (at 50.0 µM); 99% (active) in assay [2] (setting [7]); 99% (active) in assay [2] (setting [8]); 99.3% (active) in assay [2] (at 50.0 µM). The growth inhibition in assay [3] (setting [7]) was 98% (active); in assay [3] (setting [8]), 99% (active); in assay [3] (at 50.0 µM), 98.5% (active); in assay [4] (setting [7]), 70% (active); in assay [4] (setting [8]), 99% (active); in assay [4] (at 50.0 µM), 98.3% (active). Further, the growth inhibition is 96% (active) in assay [5] (setting [7]); 99% (active) in assay [5] (setting [8]); 98.6% (active) in assay [5] (at 50.0 µM); 99% (active) in assay [6] (setting [7]); 99% (active) in assay [6] (setting [8]); 98.7% (active) in assay [6] (at 50.0 µM).

With `CC1(C)OC2C(COC(c3ccccc3)(c3ccccc3)c3ccccc3)OC(n3cnc4c(N)ncnc43)C2O1` (stereo not given), the growth inhibition in assay [1] (setting [7]) is -1%; in assay [1] (setting [8]), 80% (active); in assay [1] (at 50.0 µM) it was 64.9%; in assay [2] (setting [7]), 19%; in assay [2] (setting [8]), 99% (active); in assay [2] (at 50.0 µM) it was 56.8%. In addition, the growth inhibition is 11% in assay [3] (setting [7]); 92% (active) in assay [3] (setting [8]); 18.6% in assay [3] (at 50.0 µM); -4% in assay [4] (setting [7]); 89% (active) in assay [4] (setting [8]); 72.5% (active) in assay [4] (at 50.0 µM). In addition, the growth inhibition in assay [5] (setting [7]) was -2%; in assay [5] (setting [8]) it was 92% (active); in assay [5] (at 50.0 µM), 48.2%; in assay [6] (setting [7]) it was 32%; in assay [6] (setting [8]), 95% (active); in assay [6] (at 50.0 µM), 58.5%.
